Bioassay records: PubChem, National Center for Advancing Translational Sciences (NCATS)
Sampled rows, rich in hits. Any-hit rate of the full collection: about 12%.
PLK1 PBD block: qHTS for Inhibitors of PLK1-PDB (polo-like kinase 1 - polo-box domain): Primary Screen; Plk1 PBD binding of FITC phosphopeptide, fluorescence polarization; Serine/threonine-protein kinase PLK1 (Homo sapiens), P53350; hit rate 2.8% among 360,000; Potency, µM, without a hit: max response, negative = inhibition, usual class: inhibitors; AID 720504, 2013; note: series mostly up to about 57 µM; % is set by controls: 0 for no effect and ±100 for the full control effect; nearly all actives have a fitted effect of over 65% in size
G9a block: qHTS Assay for Inhibitors of Histone Lysine Methyltransferase G9a. hit rate 8.8% among 350,000. G9a H3K9 monomethylation, AlphaScreen, 2 h. Histone-lysine N-methyltransferase EHMT2 (Homo sapiens), Q96KQ7. Potency, µM (highest dose often 102 µM), for inactives: at the top dose activity, negative = inhibition, usual class: inhibitors; note: % is set by controls: 0 for no effect and ±100 for the full control effect; nearly all actives have a fitted effect of over 75% in size
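Readings reflect AlphaScreen signal from monomethyl-H3K9 antibody detection. HMT at 20 nM; substrate b-H3K9 500 nM; cofactor SAM 20 uM; 2 h RT reaction; compounds tested as titrations in qHTS with 15 min preincubation.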
BAZ2B block: qHTS Assay for Inhibitors of BAZ2B; AlphaScreen BAZ2B-H3K14Ac peptide displacement; Potency, µM (titrated, usually from 114 µM), for the others: at the highest dose activity change, negative = inhibition, hits mostly inhibitors; Bromodomain adjacent to zinc finger domain protein 2B (Homo sapiens), Q9UIF8; AID 504333, 2011; hit rate 4.4% among 360,000; note: % is set by controls: 0 for no effect and ±100 for the full control effect; nearly all actives have a fitted effect of over 60% in size
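Complex of BAZ2B and biotin-H3K14Ac (50 nM apiece) forms over 30 min at RT, then faces library compounds up to 110 uM for another 30 min; AlphaScreen beads added, 20 min dark incubation, luminescence read.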
Sfp inh: qHTS Assay for Inhibitors of Bacillus subtilis Sfp phosphopantetheinyl transferase (PPTase); 4'-phosphopantetheinyl transferase ffp (Bacillus subtilis), Q9F4F7; Biochemical Sfp PPTase activity, qHTS; AID 1490, 2009; Potency, µM, inactives show largest response in the series, negative = inhibition, hits mostly inhibitors; hit rate 3.5% among 310,000;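 note: the enzyme is Sfp with the accession as filed and its product quenches rhodamine fluorescence; 0% = enzyme reaction without inhibitor and -100% = no enzyme wells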
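Sfp 15 nM + cpd, 15 min RT; start w/ rhodamine-CoA 5 uM, BHQ-2-YbbR 12.5 uM (final); 50 mM Hepes pH 7.6, 10 mM MgCl2, 0.01% NP-40, 0.01% BSA; read 525/598 nm at 0 and 30 min.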
HP1b binding inh: HTS for Inhibitors of HP1-beta Chromodomain Interactions with Methylated Histone Tails; AlphaScreen HP1-beta / biotin-H3K9me3 peptide binding; AID 540317, 2011; Potency, µM (titrated, usually from 114 µM), for the others: at the top dose activity change, negative = inhibition, most hits filed as inhibitors; hit rate 0.56% among 390,000; note: nearly all actives have a fitted effect of over 70% in size
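HP1-beta protein (50 nM final) preincubated 30 min at room temperature with biotinylated H3(1-18)K9me3 peptide (50 nM) in PBS pH 7.4, 0.01% Tween-20, then compound added for 30 min. AlphaScreen streptavidin donor/nickel chelate acceptor beads (10 ug/mL final), 30 min dark, luminescence read.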
JMJD2A Tudor inh: qHTS Assay for Inhibitors of JMJD2A-Tudor Domain; AlphaScreen JMJD2A-Tudor / H3K4me3 peptide binding; Potency, µM (titrated, usually from 114 µM), inactives show at the highest dose activity change, negative = inhibition, most hits filed as inhibitors; hit rate 4.4% among 390,000; note: % is set by controls: 0 for no effect and ±100 for the full control effect; nearly all actives have a fitted effect of over 50% in size
Target sequence (O75164 whole entry, looked up, the tested form may be a part): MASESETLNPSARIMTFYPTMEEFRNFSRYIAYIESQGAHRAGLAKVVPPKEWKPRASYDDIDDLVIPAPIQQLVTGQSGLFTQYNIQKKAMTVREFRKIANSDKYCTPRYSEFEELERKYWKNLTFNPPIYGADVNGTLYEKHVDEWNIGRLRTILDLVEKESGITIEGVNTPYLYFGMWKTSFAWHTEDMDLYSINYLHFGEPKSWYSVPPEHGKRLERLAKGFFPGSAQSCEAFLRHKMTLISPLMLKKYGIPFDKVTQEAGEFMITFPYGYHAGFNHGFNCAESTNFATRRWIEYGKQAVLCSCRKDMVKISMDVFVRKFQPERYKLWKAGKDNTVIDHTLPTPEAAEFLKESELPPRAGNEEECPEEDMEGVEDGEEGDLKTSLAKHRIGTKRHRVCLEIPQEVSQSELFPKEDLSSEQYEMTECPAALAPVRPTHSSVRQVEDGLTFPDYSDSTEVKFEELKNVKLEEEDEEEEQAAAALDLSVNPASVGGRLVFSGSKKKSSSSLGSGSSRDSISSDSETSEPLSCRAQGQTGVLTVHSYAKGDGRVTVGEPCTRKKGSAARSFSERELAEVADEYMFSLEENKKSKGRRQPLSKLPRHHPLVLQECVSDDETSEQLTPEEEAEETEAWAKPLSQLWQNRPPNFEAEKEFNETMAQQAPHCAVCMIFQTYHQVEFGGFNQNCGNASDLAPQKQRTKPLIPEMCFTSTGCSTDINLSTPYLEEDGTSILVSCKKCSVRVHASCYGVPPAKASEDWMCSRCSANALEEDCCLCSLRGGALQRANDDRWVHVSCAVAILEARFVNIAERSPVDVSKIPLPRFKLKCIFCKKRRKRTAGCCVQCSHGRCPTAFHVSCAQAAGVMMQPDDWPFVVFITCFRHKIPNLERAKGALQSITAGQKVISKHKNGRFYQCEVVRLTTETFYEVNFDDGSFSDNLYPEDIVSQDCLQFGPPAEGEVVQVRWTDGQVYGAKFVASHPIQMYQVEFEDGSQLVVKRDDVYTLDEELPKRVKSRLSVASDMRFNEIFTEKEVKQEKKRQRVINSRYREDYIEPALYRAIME
* = called active by the depositor; ? = inconclusive; nt = no result shown; ! = not active in a repeat; [ ] = remark or other dose. Calls come from the whole dose curve; as a rule, active = well fitted curve in the direction sought with a large enough effect; inconclusive = small, poorly fitted or top-dose-only effect, or another doubt; inactive = no such curve, though single readings can be large; an effect the other way counts as inactive or inconclusive. Potency is the fitted concentration of half-maximal effect.

SMILES	PLK1 PBD block	G9a block	BAZ2B block	Sfp inh	HP1b binding inh	JMJD2A Tudor inh
O=C1CCC[C@@H]2[C@@H](Cc3ccccc3)[C@H](N3CCN(c4ccccc4)CC3)C[C@@H]3CCN1[C@@H]32	0%	nt	nt	nt	-21%	45µM*
CCOc1cccc(C2c3c(oc4ccccc4c3=O)C(=O)N2c2nc(C)c(C(=O)OC)s2)c1 (centres undefined)	nt	-12%[59 µM]	?	nt	8%	-19%
S=C(NCc1ccco1)N1CCN(c2ccccc2Cl)CC1	-11%	56µM*	-32%	-1%	-11%	-28%
COc1ccc(/C=N/N(C)c2cc(=O)n(C)c(=O)[nH]2)cc1OC	-6%	40µM*	79µM*	8%	28%	-17%
O=C(NCC(c1cccs1)N1CCOCC1)c1ccccc1NS(=O)(=O)c1cc([N+](=O)[O-])ccc1Cl (centres undefined)	-7%	45µM*	-4%	13%	26%	-7%
COc1ccc(CN2CCN(C(=O)c3ccc4c(c3)CCC4)CC2)cc1OC	-16%	nt	nt	nt	7%	-23%
COc1ccc(N2CCN(C(CNC(=O)CC(C)C)c3ccc4c(c3)OCO4)CC2)cc1 (centres undefined)	nt	11µM*	-24%	nt	3%[57 µM]	?
COc1cc(NC(=O)Cn2c(=O)n(C(C)C)c(=O)c3oc4ccccc4c32)cc(OC)c1	nt	1%[59 µM]	-15%	nt	23%	-5%
Cc1cccc(-c2sc(Nc3ccccc3)n[n+]2-c2ccc(F)cc2)c1	-7%	35µM*	-1%	16%	30%	-32%
CCC(=O)Oc1c(Sc2ccc(Cl)cc2)c(C)nn1C(C)(C)C	nt	48%[59 µM]	100%	nt	82%	65%
Cc1ccccc1C(=O)Nc1nnc([C@@H]2C[C@H](O)[C@@H](CO)O2)s1	-10%	nt	nt	nt	nt	nt
O=C(NC1CCCC1)c1ccc2nc(-c3ccco3)c(-c3ccco3)nc2c1	8.4µM*	5µM*	?	6.3µM*	79µM*	28µM*
COc1cc(C2CC(=O)c3c(ccc4ccccc34)N2)ccc1O (centres undefined)	2%	11µM*	-23%	13%	5%	-17%
COc1ccc(Cl)cc1NC(=O)CSc1nc(=O)n(Cc2ccco2)c2c1CCC2	nt	-8%[59 µM]	-9%	nt	32%	-13%
CC1(C)c2ccccc2N2CC(=O)NC21/C=C/c1ccco1 (centres undefined)	-12%	32µM*	?	3.2µM*	-14%	-26%
CC(=O)[C@@H]1[C@@H]2C(=O)N(C3CCCCC3)C(=O)[C@@H]2C2c3ccccc3C=CN21 (some centres undefined)	nt	-41%[0.501 µM]	?	-29%	nt	nt
CCN1CCN(c2ncnc3sc(C)c(-c4ccccc4)c23)CC1	-7%	-4%[59 µM]	1%	9%	3%	-16%
CCOc1ccccc1CN1CCNC(=O)C1CC(=O)NC1CCCCCC1 (centres undefined)	21µM*	?	-9%	1%	18%	?
COc1cc(NC(=S)NCc2ccc(S(N)(=O)=O)cc2)c(OC)cc1Cl	-24%	35µM*	?	-23%	?	-23%
CC(C)OCc1cc(CN2CCN(c3ccccc3)CC2)c(O)c2ncccc12	nt	-10%[59 µM]	8.9µM*	nt	21%	25µM*
COc1ccc(C2=Nn3c(nnc3-c3ccccn3)SC2)cc1OC	-4%	?	20µM*	-17%	47%	45µM*
O=C(CSc1nnc2c3ccccc3c3ccccc3c2n1)Nc1ccccc1	nt	45µM*	-5%[57.1 µM]	9%	nt	nt
Cc1cc(O)c(C(C)C)cc1Cl	nt	0%[59 µM]	nt	-1%	nt	nt
CN(C)c1cccc(N=C2C=C(N3CCOCC3)CC(C)(C)C2)c1	-26%	3.2µM*	-3%	24%	-11%	50µM*
OC(CNCc1ccco1)COc1ccccc1 (centres undefined)	-6%	-12%[59 µM]	18%	19%	33%	-20%
SMILES	PLK1 PBD block	G9a block	BAZ2B block	Sfp inh	HP1b binding inh	JMJD2A Tudor inh
Cc1oc(-c2ccccc2Cl)nc1CN1CCCC1c1ccc(F)cc1 (centres undefined)	-5%	nt	-2%	-11%	32%	-16%
CCCn1c(C)nc2c(NCc3ccccc3)nc(C)nc21	nt	nt	nt	8%	nt	nt
O=C(CSc1nnc(-c2cccc(S(=O)(=O)N3CCCC3)c2)n1-c1ccccc1)Nc1ccc(C(=O)O)cc1	75µM*	?	50µM*	-7%	8%	?
Cc1cccc(NC(=S)NC(=O)c2ccco2)n1	-5%	-11%[59 µM]	-1%	-12%	24%	-4%
COc1ccccc1C(=O)N1c2ccccc2C(C)(c2ccc(Cl)cc2)CC1(C)C (centres undefined)	nt	-40%[59 µM]	?	nt	-4%	-20%
CC(C)(C)OC(=O)N[C@@H](C(=O)OC(C)(C)C)c1ccc2ccccc2c1	-9%	-8%[0.501 µM]	-1%	nt	27%	-14%
COc1ccc(CN(Cc2ccccc2)C(=O)C2CC2)cc1COc1ccc(NC(C)=O)cc1	nt	nt	nt	nt	10%	?
NC(=O)C1CCN(C(=O)c2ccc3c(c2)N(Cc2cccc(Cl)c2)C(=O)c2ccccc2S3(=O)=O)CC1	nt	-16%[59 µM]	-2%	nt	-15%	-7%
O=C1CC(c2ccco2)c2ccc3ccccc3c2N1 (centres undefined)	-5%	50µM*	50µM*	-4%	-15%	?
COc1ccc(N2CCN(C(=O)c3ccc4ccccc4n3)CC2)cc1	0%	71µM*	-32%	16%	12%	-6%
CC(C(=O)N1CCc2ccccc21)N1CCc2ccccc2C1 (centres undefined)	-4%	17%[59 µM]	4%	-2%	30%	-10%
CC1CCN(C(=S)c2cn(Cc3ccc(F)cc3)c3ccccc23)CC1	-7%	1%	?	14%	-6%	?
Cc1ccc(O)c(/C=N/NC(=O)CN2CCCC2)c1	1%	27%	50µM*	8%	55%	71µM*
CC(=O)c1sc(NC(=O)C2CSC3(C)CCC(=O)N23)nc1-c1ccccc1 (centres undefined)	-9%	?	-6%	nt	4%	-31%
O=C(O)c1ccccc1NS(=O)(=O)c1cccc2cccnc12	-8%	?	-32%	-7%	-4%	20µM*
